RMI-FANCM inh = RMI-FANCM interaction inhibition; Fluorescence polarization, RMI core complex with F-MM2 peptide; hits give low values; FP signal (polarization) at 33 µM; 70,000 tested, 0.58% active; in the data active means FP signal below about 40
* hit, by the source's call; ! = not confirmed by another sample. This excerpt belongs to a sample that is enriched for hits.

SMILES	RMI-FANCM inh
Fc1ccc(-c2csc(N/N=C\c3ccccc3)n2)cc1	56
CCCN1CCCc2cc(CCNS(=O)(=O)c3ccc(Br)cc3)ccc21	139
Fc1cccc2sc(Nc3nc4c(F)cccc4s3)nc12	70
CCOC(=O)N1CCc2c(sc(NC(=O)CS(=O)(=O)c3ccc(C)cc3)c2C(N)=O)C1	63
O=C(COc1ccc(Cl)cc1Cl)NCCn1nc(-c2cccs2)ccc1=O	66
CCOc1ccc(NC(=O)C2(c3cccs3)CCCC2)cc1	62
NS(=O)(=O)c1cccc(NC(=O)Nc2cccc(S(N)(=O)=O)c2)c1	56
CCCN1CCCc2cc(CCNS(=O)(=O)c3cccc(F)c3)ccc21	17*
Cc1ccccc1-c1noc(-c2cn[nH]c2-c2ccccc2)n1	89
O=C(CSc1nc2sc3c(c2c(=O)n1-c1ccccc1)CCCCC3)Nc1ccccc1	71
O=C(Nc1ccccc1-c1nc2ccccc2[nH]1)c1ccc(S(=O)(=O)N2CCc3ccccc3C2)cc1	60
Cc1onc(-c2ccccc2Cl)c1C(=O)Nc1ccc2c(c1)N(C(=O)C1CC1)CC2	66
CCC(=O)NCCOc1ccc2nnc(-c3ccccc3)n2n1	68
COc1ccc(CC(=O)Nc2cc(-c3ccco3)nn2-c2nc(C)c(C)c(=O)[nH]2)cc1OC	33*
CCOc1ccccc1NC(=O)C(C)Oc1cccc(Br)c1 (stereo not drawn)	68
O=C(NC1CCS(=O)(=O)C1)c1ccc(S(=O)(=O)N2CCOCC2)cc1 (stereo not drawn)	61
O=C1NC(=O)c2cc(NC(=O)c3sc4ccccc4c3Cl)ccc21	57
COC(=O)c1sc(-c2ccccc2)cc1NC(=O)c1ccc(S(=O)(=O)N2CCc3ccccc32)cc1	48
CC(=O)O[C@H]1C[C@@H]2CC[C@@H]3[C@H](CC[C@@]4(C)[C@H]3C[C@H]([N+]3(C)CCCCC3)[C@@H]4OC(C)=O)[C@@]2(C)C[C@@H]1N1CCCCC1	74
COc1cccc(N2CCc3c(C)c(C#N)c4nc5ccccc5n4c32)c1	14*
COC(=O)c1ccc2c(=O)n(CC(=O)NCCN3CCN(c4ccccc4)CC3)c(=S)[nH]c2c1	64
Cc1cc(=O)[nH]c(SCCCCCCCCCCSc2nc(C)cc(=O)[nH]2)n1	63
Cc1cc(F)ccc1S(=O)(=O)NCC1CCN(C2CCCC2)CC1	78
CCN1CCc2c(sc(NC(=O)c3ccnn3C)c2C(N)=O)C1	68
O=C(CSc1ccc(-c2ccc(Cl)cc2)nn1)NCc1ccc2c(c1)OCO2	55
SMILES	RMI-FANCM inh
O=C(O)CC1SC(=Nc2ccc(O)cc2)NC1=O (stereo not drawn)	62
O=c1/c(=C/c2ccccc2)sc2nnc(-c3ccc(Cl)cc3)n12	52
CC(C)N1CCc2c(sc(NC(=O)CN3C(=O)c4ccccc4C3=O)c2C(N)=O)C1	-4*
Nc1c(-c2ccccc2)sc2nc(-c3ccccc3)cc[n+]12	11*
O=C(/C=C/c1ccccc1)Nc1nc2ccc(S(=O)(=O)N3CCOCC3)cc2s1	121
COc1ccc(N2C(=O)C3C4C=CC(O4)C3C2=O)cc1 (stereo not drawn)	56
Cn1c(=O)c2nc(-c3nnc4n3CCCCC4)c(N)nc2n(C)c1=O	59
O=C(Cc1csc(Nc2ccc(OC(F)(F)F)cc2)n1)NCc1ccccn1	-3*
N/C(=N/OC(=O)C(Cl)Cl)c1cccc(Cl)c1Cl	56
O=C1C(=Cc2ccc(-c3ccc(C(F)(F)F)cc3[N+](=O)[O-])o2)C(=O)c2ccccc21	59
Cc1cccc2sc(NC(=O)Cc3ccc4c(c3)OCO4)nc12	78
COc1nn(C)cc1C(=O)Nc1ccc(C(F)(F)F)cc1	57
Cc1ccc(-n2c(C)nc3ccc(NC(=O)c4cccs4)cc3c2=O)cc1	61
CCOC(=O)c1sc(NC(=O)c2cc(=O)c3ccccc3o2)cc1C	62
O=S(=O)(Nc1cc(Br)c(O)c2ccccc12)c1ccc2ccccc2c1	29*
Cn1ccc(C(=O)Nc2cccc(Cl)c2Cl)n1	69
CCN1CCCc2cc(CCNC(=O)c3ccc(OC)c(OC)c3)ccc21	61
O=C(N=Nc1c(O)[nH]c2ccc([N+](=O)[O-])cc12)c1ccncc1	62
O=C(Cn1c(=O)n(Cc2cccs2)c(=O)c2ncccc21)NCc1ccccc1Cl	78
N#C/C(=N/Nc1ccccc1Cl)S(=O)(=O)c1ccc(Cl)cc1	44
O=C(Nc1ccc(-c2ccc(N3CCCCCC3)nn2)cc1)c1ccco1	58
CCCN1CCCc2cc(CCNC(=O)c3ccccc3OCC)ccc21	23*
O=C(Cc1csc(SCc2ccc(Cl)cc2)n1)NCc1ccccn1	54
CCOc1ccc(-c2[nH]ncc2Oc2cccc(OC)c2)c(O)c1	59
O=C(Nc1nc(-c2ccc3c(c2)CCCC3)cs1)C1CCN(S(=O)(=O)c2cccs2)CC1	51
SMILES	RMI-FANCM inh
O=C(CSc1nc2c(c(=O)n1-c1ccc([N+](=O)[O-])cc1)SCC2)N1CCCc2ccccc21	24*
Cc1cc(C(=O)Nc2ccc3c(c2)C(=O)NC3=O)nn1C	66
CCOC(=O)c1c(NC(=O)c2cc(S(=O)(=O)C(C)C)c(SC)s2)sc(C)c1C	37*
COC(=O)c1nnn(-c2ccc(Br)cc2F)c1C(=O)OC	63
O=C(OCCNc1ccc([N+](=O)[O-])cn1)c1ccc([N+](=O)[O-])o1	58
O=C1C(=O)N(CN2CCN(C(=O)c3ccco3)CC2)c2ccccc21	52
CCOc1cccc2cc(-c3csc(NC(=O)c4ccc(S(=O)(=O)N5CCCc6ccccc65)cc4)n3)oc12	54
CC1=C(CCC(=O)O)c2cc3nc(cc4[nH]c(cc5[nH]c(cc1n2)c(C)c5C(C)O)c(C)c4C(C)O)C(C)=C3CCC(=O)O (stereo not drawn)	34*
CCOC(=O)c1ccc(OCc2ccccc2)cc1	61
Nc1ncnc(Nc2ccccc2F)n1	54
COC(=O)c1sc(SC)c(C#N)c1-c1ccco1	57
O=C1NN=CC1CCCN=Cc1cc(Cl)cc(Cl)c1O (stereo not drawn)	24*
C[C@]12CC=CCC1CCC1C2CC[C@](C)(C(=O)O)C1/C=C1/Nc2ccccc2C1=O (stereo partly drawn)	35*!
CCOc1ccccc1C(=O)NCCc1cn2ccsc2n1	56
NC(=O)SCC(=NS(=O)(=O)c1ccc(Cl)cc1)Nc1cccc2ccccc12	30*
O=C(c1ccccc1)c1ccc2c3c(cccc13)C(=O)N(c1ccc3c4c(cccc14)CC3)C2=O	18*
O=C(Cc1csc(SCc2ccc(Br)cc2)n1)NCc1cccs1	80
COc1ccc(CC(=O)Nc2nc(-c3ccccc3)c(C(=O)c3ccccc3)s2)cc1C	94
CC(C)N1CCc2c(sc(NC(=O)c3ccc(Cl)s3)c2-c2nc3ccccc3s2)C1	-19*
Cc1cc(C)cc(NC(=O)NCCOc2ccc3nnc(C)n3n2)c1	66
CC1CCN(S(=O)(=O)c2ccc3[nH]cc(C(=O)NCC4COc5ccccc5O4)c(=O)c3c2)CC1 (stereo not drawn)	59
C[C@]12CCC(=O)C=C1CCC1C2C(=O)C[C@@]2(C)C1CC[C@]2(O)C(=O)CO (stereo partly drawn)	-7*
CCCN1CCCc2cc(CCNS(=O)(=O)c3ccc(F)cc3C)ccc21	62
Oc1c(Br)cc(Br)cc1C=Nc1ccc(-c2ccccc2)cc1	43
O=C(Cc1ccccc1)N1CCN(c2ncnc3c2nnn3-c2ccccc2)CC1	54
SMILES	RMI-FANCM inh
Cn1c(=O)c2c(O)c(C=NCc3ccccc3)c(=O)n(-c3ccccc3)c2n(C)c1=O	56
CCCN1CCCc2cc(CCNC(=O)Cc3cccc(C)c3)ccc21	55
CCc1c2c(nc3sc(C(=O)Nc4ccc(-c5nc6ccccc6s5)cc4)c(N)c13)CC(C)(C)CC2=O	96
COc1cc(C)ccc1S(=O)(=O)NCCOc1ccc2c(c1)OCO2	62
O=C(COc1ccc(Cl)cc1)Nc1ccc(SCC(=O)N2CCCC2)nn1	79
Cc1ccc(C)c(-c2nnc(NC(=O)c3ccc(S(=O)(=O)N4CCCCC4C)cc3)o2)c1 (stereo not drawn)	61
COc1ccc(Cl)cc1NC(=O)Cc1csc2nc(-c3ccccc3)cn12	69
CCS(=O)(=O)N1CCc2ccc(NS(=O)(=O)c3ccc(OC)c(Cl)c3)cc2C1	66
Cc1ncc(CO)c2c1Oc1[nH]c(-c3ccc(F)cc3)nc(=S)c1C2	61
CN1C(=O)C(C)(C)COc2ccc(NC(=O)c3ccc(-c4ccccc4)cc3)cc21	74
COc1ccccc1-c1cnn2c(N3CCN(Cc4ccccc4)CC3)cc(C)nc12	60
CCOC(=O)c1ccc(Oc2ccc(Cl)cc2Cl)c([N+](=O)[O-])c1	49
Cn1c(=NC(=O)COCC(=O)N=c2sc3c4ccccc4ccc3n2C)sc2c3ccccc3ccc21	71
COCCNC(=O)C(=O)Nc1ccc(N2CCCC2=O)c(C)c1	53
